Test results from ChEMBL document CHEMBL1961873, “Compounds: GSK PKIS; Assays: Nanosyn kinase panel” (2012).

Assays:
[1] = molecular target: T1, Mitogen-activated protein kinase 12 (Homo sapiens) (UniProt P53778); conditions: at 1 µM;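 note: values are averaged p38gamma kinase inhibition readings, compounds tested at 1 µM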
T1 sequence (whole entry): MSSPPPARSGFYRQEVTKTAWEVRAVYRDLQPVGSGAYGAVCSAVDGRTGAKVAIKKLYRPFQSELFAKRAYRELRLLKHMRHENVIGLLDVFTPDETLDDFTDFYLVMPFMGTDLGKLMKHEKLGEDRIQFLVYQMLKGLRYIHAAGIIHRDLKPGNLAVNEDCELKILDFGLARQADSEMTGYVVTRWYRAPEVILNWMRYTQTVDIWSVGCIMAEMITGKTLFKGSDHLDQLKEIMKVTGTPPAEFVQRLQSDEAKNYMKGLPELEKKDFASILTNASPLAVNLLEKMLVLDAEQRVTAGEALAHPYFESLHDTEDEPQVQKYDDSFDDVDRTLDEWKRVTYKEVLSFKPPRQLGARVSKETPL

[2] = molecular target: SRSF protein kinase 1 (Homo sapiens) (UniProt Q96SB4); conditions: at 0.1 µM
Sequence of SRSF protein kinase 1 (Homo sapiens) (Q96SB4 whole entry, canonical isoform): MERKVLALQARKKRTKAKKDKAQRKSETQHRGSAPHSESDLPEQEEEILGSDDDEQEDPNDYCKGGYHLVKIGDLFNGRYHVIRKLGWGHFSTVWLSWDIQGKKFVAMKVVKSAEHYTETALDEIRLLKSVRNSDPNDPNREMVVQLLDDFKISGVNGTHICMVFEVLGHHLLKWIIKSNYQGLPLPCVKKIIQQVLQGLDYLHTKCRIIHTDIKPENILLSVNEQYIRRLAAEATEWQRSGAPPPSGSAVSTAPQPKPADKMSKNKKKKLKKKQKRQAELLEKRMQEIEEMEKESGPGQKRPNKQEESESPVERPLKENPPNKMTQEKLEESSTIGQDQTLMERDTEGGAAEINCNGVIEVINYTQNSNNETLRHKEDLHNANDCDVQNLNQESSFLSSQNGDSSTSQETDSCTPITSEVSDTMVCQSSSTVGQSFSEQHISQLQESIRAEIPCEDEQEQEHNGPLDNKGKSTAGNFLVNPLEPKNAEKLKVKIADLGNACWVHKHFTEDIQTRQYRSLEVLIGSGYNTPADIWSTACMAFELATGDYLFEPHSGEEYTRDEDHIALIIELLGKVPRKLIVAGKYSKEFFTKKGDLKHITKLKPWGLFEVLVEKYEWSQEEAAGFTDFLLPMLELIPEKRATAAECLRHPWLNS

[3] = molecular target: SRSF protein kinase 1 (Homo sapiens) (UniProt Q96SB4); conditions: at 1 µM
[4] = molecular target: Phosphatidylinositol 4,5-bisphosphate 3-kinase catalytic subunit alpha isoform (Homo sapiens) (UniProt P42336); conditions: at 0.1 µM
Sequence of Phosphatidylinositol 4,5-bisphosphate 3-kinase catalytic subunit alpha isoform (Homo sapiens) (P42336 whole entry, canonical isoform): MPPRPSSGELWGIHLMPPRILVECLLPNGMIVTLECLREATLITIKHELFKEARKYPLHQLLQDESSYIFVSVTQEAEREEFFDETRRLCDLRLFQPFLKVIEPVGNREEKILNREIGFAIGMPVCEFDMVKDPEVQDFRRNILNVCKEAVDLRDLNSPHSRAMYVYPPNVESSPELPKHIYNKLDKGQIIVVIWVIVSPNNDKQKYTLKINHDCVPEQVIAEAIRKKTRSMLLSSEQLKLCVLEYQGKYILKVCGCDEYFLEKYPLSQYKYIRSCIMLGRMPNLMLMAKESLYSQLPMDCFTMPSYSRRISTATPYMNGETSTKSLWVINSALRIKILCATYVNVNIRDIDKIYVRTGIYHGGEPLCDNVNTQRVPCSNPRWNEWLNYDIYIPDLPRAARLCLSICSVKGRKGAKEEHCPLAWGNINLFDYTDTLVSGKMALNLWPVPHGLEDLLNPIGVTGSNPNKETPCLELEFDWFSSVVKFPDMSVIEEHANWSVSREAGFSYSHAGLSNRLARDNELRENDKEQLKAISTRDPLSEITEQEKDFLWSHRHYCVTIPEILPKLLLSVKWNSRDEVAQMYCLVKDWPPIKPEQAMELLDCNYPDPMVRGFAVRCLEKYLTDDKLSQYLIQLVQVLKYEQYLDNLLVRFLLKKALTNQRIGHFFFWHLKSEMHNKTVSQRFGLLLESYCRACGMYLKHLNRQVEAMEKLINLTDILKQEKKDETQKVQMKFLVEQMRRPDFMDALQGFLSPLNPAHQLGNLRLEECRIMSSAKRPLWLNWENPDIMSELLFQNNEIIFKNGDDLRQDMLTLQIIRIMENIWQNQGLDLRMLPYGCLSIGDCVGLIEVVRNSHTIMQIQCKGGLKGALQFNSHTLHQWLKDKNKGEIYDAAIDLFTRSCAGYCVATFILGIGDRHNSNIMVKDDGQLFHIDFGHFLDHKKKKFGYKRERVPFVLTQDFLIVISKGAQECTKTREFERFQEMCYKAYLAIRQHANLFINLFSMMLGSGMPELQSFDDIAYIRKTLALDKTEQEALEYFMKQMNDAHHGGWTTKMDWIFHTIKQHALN

[5] = molecular target: Phosphatidylinositol 4,5-bisphosphate 3-kinase catalytic subunit alpha isoform (Homo sapiens) (UniProt P42336); conditions: at 1 µM
[6] = molecular target: T2, Phosphatidylinositol 4,5-bisphosphate 3-kinase catalytic subunit delta isoform (Homo sapiens) (UniProt O00329); conditions: at 0.1 µM
T2 sequence (whole entry): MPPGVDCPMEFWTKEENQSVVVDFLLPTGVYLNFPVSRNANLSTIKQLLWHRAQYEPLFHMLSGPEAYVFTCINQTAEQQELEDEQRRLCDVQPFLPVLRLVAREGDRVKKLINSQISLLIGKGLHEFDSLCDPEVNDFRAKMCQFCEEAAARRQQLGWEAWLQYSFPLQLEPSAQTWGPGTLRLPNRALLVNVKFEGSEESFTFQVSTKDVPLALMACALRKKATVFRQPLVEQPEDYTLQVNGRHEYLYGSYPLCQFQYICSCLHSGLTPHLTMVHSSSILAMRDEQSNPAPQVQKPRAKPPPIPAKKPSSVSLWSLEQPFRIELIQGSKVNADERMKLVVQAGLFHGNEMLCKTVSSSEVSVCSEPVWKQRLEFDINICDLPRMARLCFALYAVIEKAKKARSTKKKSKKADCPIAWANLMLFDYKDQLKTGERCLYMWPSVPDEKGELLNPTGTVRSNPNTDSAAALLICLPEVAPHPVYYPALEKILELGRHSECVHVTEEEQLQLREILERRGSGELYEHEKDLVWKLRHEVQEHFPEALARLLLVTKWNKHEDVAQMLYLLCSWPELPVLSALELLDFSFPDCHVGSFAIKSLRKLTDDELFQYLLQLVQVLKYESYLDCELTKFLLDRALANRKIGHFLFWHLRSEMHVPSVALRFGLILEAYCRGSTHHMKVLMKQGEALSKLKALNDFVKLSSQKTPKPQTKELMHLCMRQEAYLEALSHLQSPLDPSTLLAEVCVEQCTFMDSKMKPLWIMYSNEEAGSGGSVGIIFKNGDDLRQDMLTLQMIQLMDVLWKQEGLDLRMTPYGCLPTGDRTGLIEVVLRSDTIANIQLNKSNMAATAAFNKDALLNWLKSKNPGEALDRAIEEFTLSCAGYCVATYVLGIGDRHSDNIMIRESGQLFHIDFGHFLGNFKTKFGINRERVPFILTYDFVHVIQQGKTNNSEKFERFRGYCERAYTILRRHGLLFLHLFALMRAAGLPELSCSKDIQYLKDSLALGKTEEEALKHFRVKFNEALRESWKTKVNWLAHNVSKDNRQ

[7] = molecular target: T2, Phosphatidylinositol 4,5-bisphosphate 3-kinase catalytic subunit delta isoform (Homo sapiens); conditions: at 1 µM
[8] = molecular target: Phosphatidylinositol 4-kinase beta (Homo sapiens) (UniProt Q9UBF8); conditions: at 1 µM
Sequence of Phosphatidylinositol 4-kinase beta (Homo sapiens) (Q9UBF8 2-816 limits assumed): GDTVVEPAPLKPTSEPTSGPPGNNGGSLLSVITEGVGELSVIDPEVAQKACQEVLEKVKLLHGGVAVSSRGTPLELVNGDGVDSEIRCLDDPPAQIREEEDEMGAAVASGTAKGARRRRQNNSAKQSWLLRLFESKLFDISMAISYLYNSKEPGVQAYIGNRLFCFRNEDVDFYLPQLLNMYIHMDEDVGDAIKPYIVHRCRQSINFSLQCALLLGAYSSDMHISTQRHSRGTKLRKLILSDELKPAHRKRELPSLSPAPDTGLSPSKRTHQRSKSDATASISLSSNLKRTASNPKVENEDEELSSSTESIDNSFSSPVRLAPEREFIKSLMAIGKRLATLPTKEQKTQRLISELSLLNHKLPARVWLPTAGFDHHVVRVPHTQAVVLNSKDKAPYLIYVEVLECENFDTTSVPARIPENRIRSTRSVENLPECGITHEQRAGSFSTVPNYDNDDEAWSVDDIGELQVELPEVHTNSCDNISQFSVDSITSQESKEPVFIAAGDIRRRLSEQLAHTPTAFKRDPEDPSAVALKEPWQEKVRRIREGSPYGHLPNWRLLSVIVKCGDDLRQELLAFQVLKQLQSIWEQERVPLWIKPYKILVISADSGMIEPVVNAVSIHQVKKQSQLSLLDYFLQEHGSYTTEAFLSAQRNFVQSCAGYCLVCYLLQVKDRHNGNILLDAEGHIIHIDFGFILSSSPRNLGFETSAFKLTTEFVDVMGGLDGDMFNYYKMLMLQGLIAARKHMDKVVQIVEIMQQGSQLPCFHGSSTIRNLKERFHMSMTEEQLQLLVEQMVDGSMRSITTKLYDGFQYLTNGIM

[9] = molecular target: Sphingosine kinase 1 (Homo sapiens) (UniProt Q9NYA1); conditions: at 0.1 µM
Sequence of Sphingosine kinase 1 (Homo sapiens) (Q9NYA1 whole entry): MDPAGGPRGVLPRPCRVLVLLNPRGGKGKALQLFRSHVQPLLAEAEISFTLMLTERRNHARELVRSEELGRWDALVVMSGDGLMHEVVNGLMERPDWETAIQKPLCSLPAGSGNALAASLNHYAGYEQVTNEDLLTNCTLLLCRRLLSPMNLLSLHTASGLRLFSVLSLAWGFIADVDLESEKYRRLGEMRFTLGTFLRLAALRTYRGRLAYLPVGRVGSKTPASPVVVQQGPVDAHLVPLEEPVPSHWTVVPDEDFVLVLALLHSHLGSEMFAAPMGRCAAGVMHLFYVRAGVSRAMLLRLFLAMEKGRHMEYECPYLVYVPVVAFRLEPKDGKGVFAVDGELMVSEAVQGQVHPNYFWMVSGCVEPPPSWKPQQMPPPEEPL

[10] = molecular target: Sphingosine kinase 1 (Homo sapiens) (UniProt Q9NYA1); conditions: at 1 µM
[11] = molecular target: T3, Sphingosine kinase 2 (Homo sapiens) (UniProt Q9NRA0); conditions: at 0.1 µM
T3 sequence (whole entry): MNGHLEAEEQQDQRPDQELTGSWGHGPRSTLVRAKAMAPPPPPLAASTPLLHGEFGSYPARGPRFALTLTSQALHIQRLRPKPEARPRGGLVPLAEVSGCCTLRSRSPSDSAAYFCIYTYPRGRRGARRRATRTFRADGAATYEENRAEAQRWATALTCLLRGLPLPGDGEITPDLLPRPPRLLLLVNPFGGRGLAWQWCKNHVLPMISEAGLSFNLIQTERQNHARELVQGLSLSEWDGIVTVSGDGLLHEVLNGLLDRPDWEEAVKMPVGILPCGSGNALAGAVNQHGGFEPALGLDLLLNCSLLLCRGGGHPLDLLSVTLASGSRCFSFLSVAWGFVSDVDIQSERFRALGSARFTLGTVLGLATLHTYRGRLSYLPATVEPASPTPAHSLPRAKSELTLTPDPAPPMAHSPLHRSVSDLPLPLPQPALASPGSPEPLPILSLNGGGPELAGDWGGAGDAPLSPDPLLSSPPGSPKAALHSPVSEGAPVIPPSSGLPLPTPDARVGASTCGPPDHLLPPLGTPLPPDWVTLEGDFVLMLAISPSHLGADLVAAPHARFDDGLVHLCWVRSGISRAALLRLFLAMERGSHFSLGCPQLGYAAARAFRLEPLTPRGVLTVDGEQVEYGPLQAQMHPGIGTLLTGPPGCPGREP

[12] = molecular target: T3, Sphingosine kinase 2 (Homo sapiens); conditions: at 1 µM
[13] = molecular target: Casein kinase II subunit alpha (Homo sapiens) (UniProt P68400); conditions: at 0.1 µM
Sequence of Casein kinase II subunit alpha (Homo sapiens) (P68400 whole entry, looked up): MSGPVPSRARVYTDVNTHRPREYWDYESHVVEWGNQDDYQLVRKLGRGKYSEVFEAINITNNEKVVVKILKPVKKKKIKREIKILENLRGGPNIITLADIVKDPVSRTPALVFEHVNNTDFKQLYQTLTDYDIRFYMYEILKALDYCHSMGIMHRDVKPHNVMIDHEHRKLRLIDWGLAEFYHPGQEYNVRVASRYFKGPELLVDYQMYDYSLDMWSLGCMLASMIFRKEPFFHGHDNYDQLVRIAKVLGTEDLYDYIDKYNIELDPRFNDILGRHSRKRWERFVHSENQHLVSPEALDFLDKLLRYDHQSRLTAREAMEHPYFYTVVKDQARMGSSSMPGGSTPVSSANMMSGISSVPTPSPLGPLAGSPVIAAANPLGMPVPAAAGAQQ

[14] = molecular target: Casein kinase II subunit alpha (Homo sapiens) (UniProt P68400); conditions: at 1 µM
[15] = molecular target: T4, Inhibitor of nuclear factor kappa-B kinase subunit alpha (Homo sapiens) (UniProt O15111); conditions: at 0.1 µM
T4 sequence (whole entry): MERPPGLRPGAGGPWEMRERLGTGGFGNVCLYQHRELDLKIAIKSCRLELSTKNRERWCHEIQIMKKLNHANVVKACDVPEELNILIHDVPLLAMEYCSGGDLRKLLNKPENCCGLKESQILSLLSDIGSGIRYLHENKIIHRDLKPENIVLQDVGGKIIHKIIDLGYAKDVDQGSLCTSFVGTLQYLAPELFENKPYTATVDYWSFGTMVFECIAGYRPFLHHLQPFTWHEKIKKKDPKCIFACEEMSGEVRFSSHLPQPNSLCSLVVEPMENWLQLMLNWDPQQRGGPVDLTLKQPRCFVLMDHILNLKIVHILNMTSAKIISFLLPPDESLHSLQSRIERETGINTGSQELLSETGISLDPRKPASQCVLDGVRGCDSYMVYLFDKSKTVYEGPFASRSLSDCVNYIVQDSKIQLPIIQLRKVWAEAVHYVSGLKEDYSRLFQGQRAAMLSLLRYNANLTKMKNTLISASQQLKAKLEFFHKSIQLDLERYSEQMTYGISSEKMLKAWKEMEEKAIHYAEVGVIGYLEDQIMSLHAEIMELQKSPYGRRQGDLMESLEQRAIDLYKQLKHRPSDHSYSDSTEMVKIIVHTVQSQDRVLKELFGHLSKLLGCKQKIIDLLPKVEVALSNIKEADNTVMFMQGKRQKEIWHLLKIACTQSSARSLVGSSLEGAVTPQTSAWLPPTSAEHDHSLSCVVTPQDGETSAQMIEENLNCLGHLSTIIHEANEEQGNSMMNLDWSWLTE

[16] = molecular target: T4, Inhibitor of nuclear factor kappa-B kinase subunit alpha (Homo sapiens); conditions: at 1 µM
[17] = molecular target: T5, Inhibitor of nuclear factor kappa-B kinase subunit beta (Homo sapiens) (UniProt O14920); conditions: at 0.1 µM
T5 sequence (whole entry): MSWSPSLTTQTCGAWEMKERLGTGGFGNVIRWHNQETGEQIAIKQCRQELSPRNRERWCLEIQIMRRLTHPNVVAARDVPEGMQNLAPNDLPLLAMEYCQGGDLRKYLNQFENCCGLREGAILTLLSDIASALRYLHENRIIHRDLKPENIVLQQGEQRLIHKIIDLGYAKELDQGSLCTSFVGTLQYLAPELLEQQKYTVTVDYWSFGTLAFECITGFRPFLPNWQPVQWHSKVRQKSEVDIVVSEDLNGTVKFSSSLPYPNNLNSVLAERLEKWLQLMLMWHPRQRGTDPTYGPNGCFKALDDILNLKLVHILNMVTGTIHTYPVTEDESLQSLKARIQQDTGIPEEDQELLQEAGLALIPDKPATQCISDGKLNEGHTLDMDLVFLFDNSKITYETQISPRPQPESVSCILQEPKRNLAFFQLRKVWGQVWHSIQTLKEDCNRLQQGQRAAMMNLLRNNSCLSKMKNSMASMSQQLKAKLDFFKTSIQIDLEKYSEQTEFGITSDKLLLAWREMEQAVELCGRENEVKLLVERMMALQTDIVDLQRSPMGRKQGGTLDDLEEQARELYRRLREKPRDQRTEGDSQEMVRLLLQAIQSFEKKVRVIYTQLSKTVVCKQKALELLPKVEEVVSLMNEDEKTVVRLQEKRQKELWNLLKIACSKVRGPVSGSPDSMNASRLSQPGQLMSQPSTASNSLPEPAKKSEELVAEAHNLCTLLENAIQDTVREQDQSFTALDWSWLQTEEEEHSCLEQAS

[18] = molecular target: T5, Inhibitor of nuclear factor kappa-B kinase subunit beta (Homo sapiens); conditions: at 1 µM
[19] = molecular target: T6, Inhibitor of nuclear factor kappa-B kinase subunit epsilon (Homo sapiens) (UniProt Q14164); conditions: at 0.1 µM;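 note: mean inhibition of IKKε reported, from the GSK PKIS dataset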
T6 sequence (whole entry): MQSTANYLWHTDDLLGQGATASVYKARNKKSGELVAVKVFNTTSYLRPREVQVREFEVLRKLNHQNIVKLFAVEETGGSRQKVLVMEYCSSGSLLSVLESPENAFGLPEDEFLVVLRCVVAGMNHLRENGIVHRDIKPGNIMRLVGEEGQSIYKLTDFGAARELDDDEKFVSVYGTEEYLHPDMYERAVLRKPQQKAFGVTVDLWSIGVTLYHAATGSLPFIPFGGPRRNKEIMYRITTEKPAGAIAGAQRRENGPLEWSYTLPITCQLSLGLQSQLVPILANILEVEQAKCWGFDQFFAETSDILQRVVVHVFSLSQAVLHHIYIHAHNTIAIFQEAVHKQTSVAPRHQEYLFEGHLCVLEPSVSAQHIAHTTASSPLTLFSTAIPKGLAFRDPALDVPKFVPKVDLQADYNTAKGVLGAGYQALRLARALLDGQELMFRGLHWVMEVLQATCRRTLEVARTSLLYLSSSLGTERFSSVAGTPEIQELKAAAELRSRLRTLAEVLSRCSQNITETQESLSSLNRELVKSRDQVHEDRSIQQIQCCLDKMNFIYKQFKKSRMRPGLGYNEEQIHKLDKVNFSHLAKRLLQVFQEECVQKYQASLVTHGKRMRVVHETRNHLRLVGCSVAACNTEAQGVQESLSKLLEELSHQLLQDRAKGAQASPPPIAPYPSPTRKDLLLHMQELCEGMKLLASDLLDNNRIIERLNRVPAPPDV

[20] = molecular target: Phosphatidylinositol 4-kinase beta (Homo sapiens) (UniProt Q9UBF8); conditions: at 0.1 µM

SMILES	inhibition [1] [%]	inhibition [2] [%]	inhibition [3] [%]	inhibition [4] [%]	inhibition [5] [%]	inhibition [6] [%]	inhibition [7] [%]	inhibition [8] [%]	inhibition [9] [%]	inhibition [10] [%]	inhibition [11] [%]	inhibition [12] [%]	inhibition [13] [%]	inhibition [14] [%]	inhibition [15] [%]	inhibition [16] [%]	inhibition [17] [%]	inhibition [18] [%]	inhibition [19] [%]	inhibition [20] [%]
O=C1Nc2ccccc2/C1=C/Nc1ccc(-n2cncn2)cc1	3.66	-1.28	1.26	3.26	3.95	1.81	2.88	-9.88	1.74	-4.72	-0.36	1.3	7.12	12.8	11.8	2.05	9.35	11.4	7.57	
COc1ccc2ncn(-c3cc(O[C@H](C)c4ccccc4Cl)c(C(N)=O)s3)c2c1	4.09	-1.6	-1.38	3.9	4.87	1.95	17.5	-2.87	1.65	-2.39	-0.22	0.79	5.1	3.41	7.01	6.42	6.12	4.8	5.23	1.3
CNC(=O)c1cncc(/C=C/c2c(C)cccc2C)c1	-0.37	0.32	0.21	-1.85	-3.99	-1.64	-1.98	0.59	0.03	-1.57	0.8	2.92	1.93	5.37	2.95	-0.54	1.19	-0.96	0.37	3.95
